Measurements as given in PubChem BioAssay (NCATS).
Records with an inconclusive call do not appear. Unmarked numbers belong to inactive results. The source made the active and inactive calls. Calls come from the whole dose curve; as a rule, active = well fitted cell-killing curve with a large enough effect; inconclusive = small, poorly fitted or top-dose-only effect; inactive = flat fitted curve, though single readings scatter.

Assay: Quantitative highthroughput screen to assess conditional lethalithy of P12 Ichikawa cells grown in Human Plasma-Like Medium with dialyzed fetal bovine serum (HPLM+ds) (AID 1963879); note: nearly all actives have a fitted effect of over 35% in size
Conditions: ATP luminescence, 48 h; Potency: viability; series mostly up to 45.8 µM; viability: at the top concentration
Text: Assay Provider: Jason Cantor Ph.D.
Department of Biochemistry
University of Wisconsin-Madison, Madison, WI, USA
Chemical screening studies have identified drug sensitivities across hundreds of cancer cell lines but most putative therapeutics fail to translate. Discovery and development of drug candidates in models that more accurately reflect nutrient levels in human blood is a major challenge. Here we performed high-throughput screens in conventional versus Human Plasma-Like Medium (HPLM) to identify compounds that were "missed" when screening using the artificial culture condition. Sets of conditional anticancer compounds spanned phases of clinical development and included non-oncology drugs were assessed. […] We also traced conditional phenotypes for several chemotherapeutics to availability of HPLM-specific metabolites and confirmed others for compounds whose reported targets are encoded by nonessential genes. Our findings establish generalizable strategies for exploiting conditional lethality in HPLM to reveal therapeutic candidates and mechanisms of action in cancer cells.
Described herein are the results of each viability screens against three cell lines: NOMO1 (an acute myeloid leukemia cell line); P12-Ichikawa (a T-cell acute lymphoblastic leukemia); and SEM (a B-cell ALL). Each assay was screened using 3 different cell culture media: homemade human plasma-Like medium with 10% dialyzed fetal bovine serum (HPLM+ds); RPMI1640 with 10% untreated FBS and 5mM glucose (RPMI+s); and RPMI1640 with 10% dialyzed fetal bovine serum and 5 mM glucose (RPMI+ds).
PROTOCOL TABLE (as described by Inglese J, Shamu CE and Guy RK. 2007)
SEQUENCE No. (e.g., 1, 2, 3, etc.); […] (e.g., Cells, Incubation, Reagent, etc.); VALUE and DESCRIPTION.
1; Cells; 5 uL; white, solid bottom 1536-well Greiner assay plate.
2; Compounds; 23 nL; Kalypsis pin tool (Wako USA) equipped with a 1536-well pin head to transfer to the assay plates.
3; Incubation; 48 hours; 37C incubation.
4; Reagent; 3 uL; CellTiter Glo (Promega).
5; Incubation; 5 min, room temperature
6; Detection; Luminescence, Viewlux PerkinElmer.
NOTES (numbers refer to Sequence numbers above)
1. Briefly, 5 ul of cell reagent was dispensed using a Multidrop Combi Dispenser. The NOMO1 and SEM cells were plated at 500 cells/well and the P12-Ichikawa line at 1000 cells/well.
2. After seeding the cells, 23 nL of MIPE 4.1 library compounds (in DMSO) were added to each plate using a Kalypsys 1536 Pintool dispenser. Bortezomib at final concentration of […] and DMSO were added to each plate as positive and negative controls respectively. For each screen, MIPE 4.1 compounds were added over an eleven-point concentration range […] in 3-fold dilutions.
3. Each plate was covered with a stainless steel gasketed lid to prevent evaporation and incubated for 48 hour at 37C, 95% relative humidity, and 5% CO2.
4-5. Three microliter CellTilter-GloTM luminescent substrate mix (Promega) reagent was added to the assay plate and incubated at room temperature for 5 min.
6. The luminescence signal was measured using a ViewLux (PerkinElmer) multiplate reader with a 2 second exposure time per plate. Data for each compound were normalized as percent viability such that measurements for DMSO and the empty well controls in each plate were defined as 100% and 0%, respectively.
Potency is the fitted concentration of half-maximal effect.

SMILES	viability [%]	Potency
COCCOc1nc(-c2ccc(Cl)c(Cl)c2)n(-c2ccc(NC(=O)CCl)cc2)n1	96.1	–
CN1CCC(=C2c3ccccc3CCc3sccc32)CC1	78	–
COc1ccc2[nH]cc(CCNC(C)=O)c2c1	98.3	–
COC(=O)Nc1cc(Nc2cc(NC3CC3)c3ncc(C#N)n3n2)c(Cl)c(N2CCN(C)CC2)c1	–	20.9 µM (active)
COc1c(Cl)cc2c([nH]c3cnccc32)c1NC(=O)c1cccnc1C	99.2	–
CCOC1OC(=O)C[C@H]1NC(=O)[C@@H]1CCCN1C(=O)[C@@H](NC(=O)c1ccc(N)c(Cl)c1)C(C)(C)C (stereo not given in full)	–	1.66 µM (active)
Cc1noc(NS(=O)(=O)c2ccc(N)cc2)c1C	112	–
CC[C@H]1CN2CCc3cc(OC)c(OC)cc3[C@H]2C[C@@H]1C[C@@H]1NCCc2cc(OC)c(OC)cc21	–	0.209 µM (active)
O=C1Nc2ccc(Cl)cc2C(C#CC2CC2)(C(F)(F)F)O1 (stereo not given)	86.7	–
Cc1ccc(-c2ncn(-c3ccc(Nc4nccc(-c5cccc(N6CCOCC6)c5)n4)cc3)n2)cn1	–	0.296 µM (active)
Cc1coc2c1C(=O)C(=O)c1c-2ccc2c(C)cccc12	100	–
C=C1C(=O)OC(CCCCCCCC)C1C(=O)O (stereo not given)	97.1	–
Cc1ccc2c(c1)C(=O)[C@]1(O)CCN(c3ccccc3)C1=N2	103	–
O=C1NC(=O)C(c2cnc3ccccn23)=C1c1cn2c3c(cc(F)cc13)CN(C(=O)N1CCCCC1)CC2	–	0.588 µM (active)
CN(C)C(=N)N=C(N)N	–	26.4 µM (active)
CN(C)c1ccc(C2Nc3ccc4ccccc4c3C3=C2C(=O)CC(C)(C)C3)cc1Br (stereo not given)	105	–
O=C(Nc1cc(Cl)cc2c1[nH]c1cnccc12)c1cccnc1	102	–
COc1cc2nccc(Oc3ccc(NC(=O)NC4CC4)c(Cl)c3)c2cc1C(N)=O	–	18.7 µM (active)
NCCCC(N)(C(=O)O)C(F)F (stereo not given)	98.7	–
COc1cc(OC)c(C(=O)CCCN2CCCC2)c(OC)c1	103	–

SMILES	viability [%]	Potency
COc1cc2ncnc(Nc3cc(Br)c(O)c(Br)c3)c2cc1OC	91.2	–
Nc1nc(NCCNc2ncc(-n3ccnc3)c(-c3ccc(Cl)cc3Cl)n2)ccc1[N+](=O)[O-]	99.1	–
CS[C@H]1SC[C@@H]2C(=O)N(C)[C@H](C(C)C)C(=O)OC[C@H](NC(=O)c3cnc4ccccc4n3)C(=O)N[C@H](C)C(=O)N(C)[C@@H]1C(=O)N(C)[C@H](C(C)C)C(=O)OC[C@H](NC(=O)c1cnc3ccccc3n1)C(=O)N[C@H](C)C(=O)N2C	–	0.0209 µM (active)
CN1CCN(CCOc2cc(OC3CCOCC3)c3c(Nc4c(Cl)ccc5c4OCO5)ncnc3c2)CC1	–	8.33 µM (active)
COc1cccc2c1C(=O)c1c(O)c3c(c(O)c1C2=O)C[C@@](O)(C(=O)CO)C[C@@H]3O[C@H]1C[C@H](N)[C@@H](O)[C@H](C)O1	–	2.96 µM (active)
O=c1cc(N2CCOCC2)oc2c(-c3ccccc3)cccc12	102	–
CC(C)(O)Cn1c(NC(=O)c2ccc(-c3cn[nH]c3)s2)nc2cc(CN3CCOCC3)ccc21	–	2.35 µM (active)
CCOC(=O)N1CCN([N+]([O-])=NOc2ccc([N+](=O)[O-])cc2C#N)CC1	–	1.05 µM (active)
CC[C@H]1OC(=O)[C@H](C)C(=O)[C@H](C)[C@@H](O[C@H]2O[C@H](C)C[C@H](N(C)C)[C@@H]2O)[C@](C)(OC)C[C@@H](C)C(=O)[C@H](C)[C@H]2N(CCCCn3cnc(-c4cccnc4)c3)C(=O)O[C@]12C	99.9	–
O=C(Nc1cc(C(F)(F)F)cc(C(F)(F)F)c1)c1cc(Cl)ccc1O	–	3.72 µM (active)
CC(C)OC(=O)C(C(=O)OC(C)C)=C1SC=CS1	89.7	–
CC(C)C1CCC(C(=O)N[C@H](Cc2ccccc2)C(=O)O)CC1 (stereo not given in full)	100	–
O=C(O)C1=NC(C(=O)O)CC(C=CN2c3cc(O)c(OC4OC(CO)C(O)C(O)C4O)cc3CC2C(=O)O)=C1 (stereo not given)	104	–
CCCCCN=C(N)NN=Cc1c[nH]c2ccc(OC)cc12	–	13.2 µM (active)
Cc1nc2n(c(=O)c1CCN1CCC(c3noc4cc(F)ccc34)CC1)CCCC2	98.4	–
Cc1cn2cc(C(=O)N(C)CCO)cc(N[C@@H]3CCOc4cccc(C)c43)c2n1	100	–
CC(=CC(=O)Nc1ccccc1C(=O)O)c1ccc2ccccc2c1	102	–
O=C(C=Cc1cccc(S(=O)(=O)Nc2ccccc2)c1)NO	–	4.81 µM (active)
Nc1nc(Cl)nc2c1ncn2[C@@H]1O[C@H](CO)[C@@H](O)[C@H]1F	7.84	–
CC(C)=CC[C@@H](O)C1=CC(=O)c2c(O)ccc(O)c2C1=O	–	9.35 µM (active)
